Source: PubChem BioAssay
Activity calls are given as the source filed them.

Each compound was assayed on XIP peptide (Xip251-270) binding (assay: small-molecule binders of XIP peptide, primary screen, biochemical, small-molecule microarray, fluorescence 635/667 nm, 0.1 µg/mL protein (AID 1182)). Details: fluorescent protein binding, 635 nm, higher = more signal, called active from +8 up or from −8 down.

Row | Compound | composite z-score
1 | COc1c(C)cc(-c2nc(-c3ccccc3)c3c(c2C)CO[Si]3(C(C)C)C(C)C)cc1C | 0.412 (inactive)
2 | COc1ccc(CCNC(=O)[C@@]2(c3ccc([N+](=O)[O-])cc3)CC(=O)N(C3CCCCC3)[C@@H]2c2ccc(CO)cc2I)cc1 | 0.548 (inactive)
3 | COCCCNC(=O)[C@@]1(CCC(=O)OC(C)(C)C)N=C(c2ccc(OCCCO)cc2)O[C@H]1c1ccccc1 | 0.809 (inactive)
4 | COC(=O)C(CC#Cc1ccc2c(c1)[C@]1(C(=O)N2)[C@H](C(=O)N2CCCCCCC2)[C@H]2C(=O)O[C@H](c3ccccc3)[C@H](c3ccccc3)N2[C@@H]1c1ccc(OCCO)cc1)C(=O)OC | 6.2 (inactive)
5 | CN(C)CCCC[C@@H]1NC(=O)[C@H]2C[C@@H](C(=O)NCCCCCCNC(=O)CS)[C@@H](c3cccc(OCCO)c3)N2C1=O | 0.305 (inactive)
6 | CCCCC(=C=CC[C@@H](O)c1ccccc1OCCO)C[C@@H](O)c1ccccn1 | 0.161 (inactive)
7 | O=C(N1CCOCC1)[C@]1(CCS(=O)(=O)c2ccccc2)N=C(c2ccc(OCCCO)cc2)O[C@@H]1c1ccccc1 | 1.24 (inactive)
8 | [N-]=[N+]=NCc1ccccc1C[C@@]1(C(N)=O)N=C(c2ccc(OCCCO)cc2)O[C@@H]1c1ccccc1N=[N+]=[N-] | 0.497 (inactive)
9 | CC[C@@H]1C=C(C(=O)O)[C@H](c2cccc(Cl)c2)N1S(=O)(=O)c1ccc(C)cc1 | 0.415 (inactive)
10 | CN1C(=O)C2C(C1=O)C1C=C(CCCO)C2C(C2CC2)N1C (stereo not drawn) | 0.58 (inactive)
11 | COCCOC(=O)N1C(=O)[C@@]2(c3cc(C#CC4=CCCCC4)ccc31)[C@H](C(=O)N1CCCCCCC1)[C@H]1C(=O)O[C@H](c3ccccc3)[C@H](c3ccccc3)N1[C@@H]2c1ccccc1OCCO | 0.502 (inactive)
12 | CC[C@@H](O[Si](C#C[Si](C(C)C)(C(C)C)C(C)C)(C(C)C)C(C)C)c1cn([C@H](CO)Cc2ccccc2)nn1 | -0.0433 (inactive)

What follows are compounds tested on XIP peptide (Xip251-270) (assay: small-molecule binders of XIP peptide, primary screen, biochemical, small-molecule microarray, fluorescence 635/667 nm, 0.5 µg/mL protein (AID 1183)). Details: small-molecule microarray binding, fluorescence 635 nm; higher = more signal.

Row | Compound | composite z-score
13 | C=CC[C@H](O)c1ccc(O)c(F)c1 | 0.0085
14 | COc1ccc([Si](C)(C)[C@@H]2[C@@H](CC(=O)N3Cc4ccccc4C[C@H]3CO)O[C@]3(C(=O)N(Cc4ccc(I)cc4)c4ccccc43)[C@H]2C)cc1 | 0.477
15 | C=C(C(=O)CC[C@@H](OC(=O)c1ccccc1-c1ccccc1C(=O)O)c1ccc(CO)o1)C(C)C | 0.434
16 | CC1CC/C=C\[C@H]2OC34C=CCN(C(C)C)C(=O)[C@H]3N(C(C)CO)C(=O)[C@@H]4C2C(=O)O1 (stereo partly drawn) | 0.384
17 | O=C1O[C@H](c2ccccc2)[C@H](c2ccccc2)N2[C@H]1[C@@H](C(=O)O)[C@]1(C(=O)Nc3ccccc31)[C@H]2c1ccc(OCCO)cc1 | 0.711
18 | COc1ccc([Si](C)(C)[C@H]2[C@H](CC(=O)N(CCO)Cc3ccccc3)O[C@@]3(C(=O)N(Cc4ccc(N5C(=O)c6cccc7cccc5c67)cc4)c4ccccc43)[C@@H]2C)cc1 | 0.587
19 | CC(C)c1ccc(NN2C(C(O)C3CCCCC3)C=CC3C(=O)N(c4ccccc4)C(=O)C32)cc1 (stereo not drawn) | 0.788
20 | CC(C)N1C(=O)[C@@]2(Cc3ccccc31)c1ccccc1C(=O)N(Cc1ccccc1C(F)(F)F)[C@H]2c1ccc(CO)cc1 | 0.471
21 | C=C(C(=O)CC[C@@H](OC(=O)c1ccccc1-c1ccccc1C(=O)O)c1ccc(OCCO)cc1)C(C)C | 0.568
22 | C=C(CCCC)/C(=C/C[C@@H](OC(C)=O)c1ccc(OCCO)cc1)c1cc(C(=O)OC)ccc1OC | 0.633
23 | C=CCOC(=O)[C@H]1[C@@H]2C(=O)O[C@@H](c3ccccc3)[C@@H](c3ccccc3)N2[C@@H](c2ccc(OCCOC(=O)[C@H]3C[C@H]4C(=O)NCC(=O)N4[C@H]3c3ccc(O)cc3)cc2)[C@]12C(=O)Nc1ccccc12 | 0.81
24 | C=C(C(=O)CC[C@@H](OC(=O)c1ccccc1-c1ccccc1C(=O)O)c1cccc(OCCO)c1)C(C)C | 0.25
25 | COC(=O)C(CC#Cc1ccc2c(c1)[C@]1(C(=O)N2)[C@H](C(=O)NC[C@H](O)c2ccccc2)[C@H]2C(=O)O[C@H](c3ccccc3)[C@H](c3ccccc3)N2[C@@H]1c1ccc(O)cc1)C(=O)OC | 0.418
26 | O=C1C2C=CC(C(O)C3CCCCC3)N(Nc3ccccc3F)C2C(=O)N1c1ccccc1 (stereo not drawn) | 0.738
27 | C=CCNC(=O)[C@@H]1[C@H]2C(=O)O[C@H](c3ccccc3)[C@H](c3ccccc3)N2[C@H](c2ccc(O)cc2)[C@@]12C(=O)N(C(=O)OCCOC)c1ccc(C#CCC(C(=O)OC)C(=O)OC)cc12 | 0.756
28 | CN1C2C=C(c3ccc(CO)cc3)C(C3C(=O)N(C(N)=O)C(=O)C32)C1C1CC1 (stereo not drawn) | 0.0909
29 | COC(=O)[C@]1(Cc2ccccc2CN=[N+]=[N-])N=C(c2ccc(OCCCO)cc2)O[C@@H]1c1ccccc1N=[N+]=[N-] | 0.724
30 | COCCOC(=O)N1C(=O)[C@@]2(c3cc(C#CCC(C(=O)OC)C(=O)OC)ccc31)[C@H](C(=O)N1CCc3cc(OC)c(OC)cc3C1)[C@H]1C(=O)O[C@H](c3ccccc3)[C@H](c3ccccc3)N1[C@@H]2c1ccccc1OCCO | 0.733

Row | Compound | composite z-score
31 | COC(=O)C(CC#Cc1ccc2c(c1)[C@]1(C(=O)N2)[C@H](c2ccccc2OCCO)N2[C@H](c3ccccc3)[C@H](c3ccccc3)OC(=O)[C@H]2[C@@H]1C(=O)N1CCN(c2ncccn2)CC1)C(=O)OC | 0.539
32 | C=CC[C@]1(C(=O)NCCN2CCOCC2)N=C(c2ccc(OCCCO)cc2)O[C@H]1c1ccccc1 | 0.492
33 | CN(C)C(=O)[C@]1(CCS(=O)(=O)c2ccccc2)N=C(c2ccc(OCCCO)cc2)O[C@@H]1c1ccccc1CN=[N+]=[N-] | 0.816
34 | C=CCC(OC(C)=O)[C@@H]1[C@@H](N(Cc2cccc3ccccc23)C(=O)c2ccc(C)cc2)c2cc(OCCCO)ccc2N1C(=O)Cc1ccc2ccccc2c1 (stereo partly drawn) | 0.0814
35 | COCCCNC(=O)[C@@]1(Cc2ccccc2I)c2ccccc2C(=O)N(Cc2ccccc2C(F)(F)F)[C@H]1c1ccc(CO)cc1 | 0.854
36 | O=C(O)C1=CC[C@H]2C(=O)N(c3ccccc3)C(=O)[C@@H]12 | 0.783
37 | COc1c(C)cc(-c2nc(-c3ccccc3)c3c(c2C)CO[Si]3(C(C)C)C(C)C)cc1C | -0.487
38 | COc1ccc(CCNC(=O)[C@@]2(c3ccc([N+](=O)[O-])cc3)CC(=O)N(C3CCCCC3)[C@@H]2c2ccc(CO)cc2I)cc1 | 0.671
39 | COCCCNC(=O)[C@@]1(CCC(=O)OC(C)(C)C)N=C(c2ccc(OCCCO)cc2)O[C@H]1c1ccccc1 | 0.754
40 | COC(=O)C(CC#Cc1ccc2c(c1)[C@]1(C(=O)N2)[C@H](C(=O)N2CCCCCCC2)[C@H]2C(=O)O[C@H](c3ccccc3)[C@H](c3ccccc3)N2[C@@H]1c1ccc(OCCO)cc1)C(=O)OC | 0.956
41 | CN(C)CCCC[C@@H]1NC(=O)[C@H]2C[C@@H](C(=O)NCCCCCCNC(=O)CS)[C@@H](c3cccc(OCCO)c3)N2C1=O | 0.603
42 | CCCCC(=C=CC[C@@H](O)c1ccccc1OCCO)C[C@@H](O)c1ccccn1 | 0.338
43 | O=C(N1CCOCC1)[C@]1(CCS(=O)(=O)c2ccccc2)N=C(c2ccc(OCCCO)cc2)O[C@@H]1c1ccccc1 | 0.717
44 | [N-]=[N+]=NCc1ccccc1C[C@@]1(C(N)=O)N=C(c2ccc(OCCCO)cc2)O[C@@H]1c1ccccc1N=[N+]=[N-] | 0.63
45 | CC[C@@H]1C=C(C(=O)O)[C@H](c2cccc(Cl)c2)N1S(=O)(=O)c1ccc(C)cc1 | 0.141
46 | CN1C(=O)C2C(C1=O)C1C=C(CCCO)C2C(C2CC2)N1C (stereo not drawn) | 0.591
47 | COCCOC(=O)N1C(=O)[C@@]2(c3cc(C#CC4=CCCCC4)ccc31)[C@H](C(=O)N1CCCCCCC1)[C@H]1C(=O)O[C@H](c3ccccc3)[C@H](c3ccccc3)N1[C@@H]2c1ccccc1OCCO | 0.712
48 | CC[C@@H](O[Si](C#C[Si](C(C)C)(C(C)C)C(C)C)(C(C)C)C(C)C)c1cn([C@H](CO)Cc2ccccc2)nn1 | 0.411
